This is an account of results in PubChem BioAssay (Tox21).

The target in experiment [1] is Estrogen receptor (Homo sapiens) (UniProt P03372). The experiment is described as follows: qHTS assay to identify small molecule antagonists of the estrogen receptor alpha (ER-alpha) signaling pathway using the BG1 cell line in the presence of 0.1 nM 17-beta-estradiol (AID 1259244). Also: nearly all actives have a fitted effect of over 50% in size. The essentials: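 Compounds were tested against 0.1 nM (final) 17beta-estradiol in VM7Luc4E2 cells, which express full-length ER-alpha and an ERE-luciferase reporter; luminescence was recorded following 22 h exposure.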

Experiment [2] is described as follows: qHTS assay to identify small molecule phospholipidosis (PLD) inducers (AID 1259344; active = well fitted curve in the direction sought with a large enough effect; an effect the other way counts as inactive or inconclusive). An outline of the steps:
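Cells (HepG2, 900 per well) attach for 4 h, receive LipidTOX Red and compound together, incubate 24 h at 37 C, are fixed 30 min with paraformaldehyde/Hoechst, then imaged at one site per well.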

Experiment [3] is described as follows: qHTS assay to identify small molecule HDAC inhibitors (AID 1259364).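 Also: wild-type HCT-116 cells with endogenous class I/II HDAC activity; top concentration of the series differs between compounds; nearly all actives have a fitted effect of over 45% in size.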 An outline of the steps: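 Screening used wild-type human colon HCT-116 cells incubated overnight, dosed with compounds for 2 hours, and assayed with a homogeneous luminogenic HDAC I/II reagent for 30 minutes at room temperature.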
The nature of experiment [4]: qHTS assay to identify small molecule HDAC inhibitors - cell viability counter screen (AID 1259365). Also: series mostly up to about 92 µM; nearly all actives have a fitted effect of over 50% in size. An outline of the steps:
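Cytotoxicity was gauged in wild-type HCT-116 cells after a brief 2hr treatment with DMSO-dissolved compounds at 37C and 5% CO2, using CellTiter-Glo luminescence developed for 30min at room temperature.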

Experiment [5] is described as follows: qHTS assay to identify small molecule antagonists of the sonic hedgehog signaling (Shh) pathway - cell viability counter screen (AID 1259367). Also: nearly all actives have a fitted effect of over 55% in size. Also: potency is read from the fitted curve at half-maximal effect. The essentials:
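Cytotoxicity was assessed in parallel with Shh reporter activity by measuring live-cell protease fluorescence (CellTiter-Fluor) in NIH/3T3 cells stably carrying Gli1-Luc, treated with compound under conditioned medium stimulation for 23 hr plus 1 hr reagent incubation.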

The nature of experiment [6]: qHTS assay to identify small molecule agonists of the sonic hedgehog signaling (Shh) pathway (AID 1259368; calls by dose curve;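 also: NIH/3T3-derived 3T3Gli1-Luc cells carrying a stable Gli1-driven firefly luciferase reporter; series mostly up to about 92 µM; nearly all actives have a fitted effect of over 15% in size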). An outline of the steps:
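Hedgehog pathway agonism scored by increased firefly luciferase luminescence in 3T3Gli1-Luc cells treated 24 hr at 37 C; detection used a 30 min room-temperature reagent incubation.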

Experiment [7] is described as follows: qHTS assay to identify small molecule antagonists of the sonic hedgehog signaling (Shh) pathway (AID 1259369; calls by dose curve; also: nearly all actives have a fitted effect of over 45% in size; also: potency is read from the fitted curve at half-maximal effect). The essentials:
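NIH/3T3 stable Gli1-Luc clone, 2,000 cells/well, 4hr settle; cpd + conditioned medium 24hr; Luc reagent 30min RT; luminescence.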

For experiment [8], the target named is Estrogen receptor beta (Homo sapiens) (UniProt Q92731). Put plainly: qHTS assay to identify small molecule agonists of the estrogen receptor beta (ER-beta) signaling pathway (AID 1259377; active = well fitted activation curve with a large enough effect in the signal ratio in the repeat runs, not every such curve was filed as active; the % refers to the signal ratio). An outline of the steps: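 Measured by fluorescence intensity from a B/G FRET beta-lactamase substrate (2 h, room temperature) in ER-beta-UAS-bla HEK293T cells treated with DMSO-dissolved compounds for 16 hr at 37C and 5% CO2.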

Experiment [9] has the same target. Put plainly: qHTS assay to identify small molecule antagonists of the estrogen receptor beta (ER-beta) signaling pathway (AID 1259378; active = well fitted inhibition curve with a large enough effect in the signal ratio in the repeat runs, not every such curve was filed as active; the % refers to the signal ratio). The essentials: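 ER-beta-UAS-bla HEK293T (GripTite) cells in 2% charcoal-stripped FBS medium were preincubated 6 hr at 37C, dosed with compound, then stimulated with 1 nM E2 (final) for 16 hr; beta-lactamase reporter read by B/G FRET fluorescence after 2 hr substrate loading.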

A short description of experiment [10]: qHTS assay to identify small molecule agonists of the estrogen receptor beta (ER-beta) signaling pathway - cell viability counter screen (AID 1259380). Also: nearly all actives have a fitted effect of over 30% in size. Also: potency is read from the fitted curve at half-maximal effect. An outline of the steps: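 Measured: luminescence from CellTiter-Glo after 30 min at room temperature, added to wells already read for the LiveBLAzer FRET reporter (2 hr substrate); ER-beta-UAS-bla HEK293T cells had 16 hr compound treatment at 37C, 5% CO2.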

The nature of experiment [11]: qHTS assay to identify small molecule antagonists of the estrogen receptor beta (ER-beta) signaling pathway - cell viability counter screen (AID 1259382). Also: series mostly up to about 92 µM; nearly all actives have a fitted effect of over 55% in size. The essentials:
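Readout: luminescence, CellTiter-Glo, same wells as bla assay. System: ER-beta-UAS-bla GripTite HEK293T, 2% charcoal-stripped FBS. Exposure: compounds plus 1nM 17-beta-estradiol, 16 hr, 37C.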

The target in experiment [12] is Estrogen receptor (Homo sapiens) (UniProt P03372). The experiment is described as follows: qHTS assay to identify small molecule agonists of the estrogen receptor alpha (ER-alpha) signaling pathway in the presence of an antagonist (AID 1259383; calls by dose curve; also: nearly all actives have a fitted effect of over 15% in size; also: potency is read from the fitted curve at half-maximal effect; as to activation: top concentration of the series differs between compounds). The essentials: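 Quantitative HTS confirmation: compounds titrated at 15 concentrations onto estrogen-deprived VM7Luc4E2 cells carrying a four-ERE luciferase construct, with ICI-182,780 present at 10.0nM final. Signal is luminescence after 22hr exposure.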

Experiment [13] can be described thus: qHTS assay to identify small molecule agonists or antagonists of the thyroid stimulating hormone receptor (TSHR) signaling pathway - wild type cell line counter screen (AID 1259384; calls by dose curve). The essentials:
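Wild-type HEK293 cells were plated 18 h at 37 C/5% CO2, pin-dosed with compound plus Ro20-1724 medium, held 30 min at room temperature, then given cAMP-d2 and anti-cAMP-cryptate; fluorescence was read after 1 h. Fifteen concentrations, triplicate.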

Experiment [14] addresses Thyrotropin receptor (Homo sapiens) (UniProt P16473). The experiment is described as follows: qHTS assay to identify small molecule antagonists of the thyroid stimulating hormone receptor (TSHR) signaling pathway (AID 1259385; calls by dose curve; also: nearly all actives have a fitted effect of over 20% in size). An outline of the steps:
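TSHR-HEK293 cells were plated and held 18 h at 37C/5% CO2, then given compound plus Ro20-1724 and stimulated with TSH at 1.5 ng/mL final. After 30 min at room temperature, cAMP was detected with cAMP-d2/anti-cAMP-cryptate (1 h) by fluorescence.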

For experiment [15], the target named is Progesterone receptor (Homo sapiens) (UniProt P06401). The experiment is described as follows: qHTS assay to identify small molecule agonists of the progesterone receptor (PR) signaling pathway (AID 1346784; calls by dose curve; also: nearly all actives have a fitted effect of over 30% in size). An outline of the steps: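 The screen uses PR-UAS-bla HEK 293T cells in charcoal-stripped serum (2%). Compounds are applied for 16 hr at 37C after a 6 hr pre-incubation, and reporter activity is detected with a FRET beta-lactamase substrate after 2 hr at room temperature.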

A short description of experiment [16]: qHTS assay to identify small molecule agonists of the sonic hedgehog signaling (Shh) pathway - cell viability counter screen (AID 1259366). Also: nearly all actives have a fitted effect of over 50% in size. Also: potency is read from the fitted curve at half-maximal effect. The essentials: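 Stable Gli1-Luc NIH/3T3 clone, 2,000 cells/well. Compound exposure 24hr at 37C. Read-out: CellTiter-Fluor fluorescence.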
Experiment [17] in a line: qHTS assay to identify small molecule agonists of the estrogen receptor alpha (ER-alpha) signaling pathway in the presence of an antagonist - cell viability counter screen (AID 1259386).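 Also: series mostly up to about 92 µM; cells exposed to compounds for 22 h at 37 °C before the viability read; nearly all actives have a fitted effect of over 30% in size.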 The essentials: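 The test measures whether compounds kill ER-alpha reporter cells (VM7Luc4E2) under antagonist co-treatment (ICI-182,780, 10.0nM). Fluorescence from CellTiter-Fluor is read after a 22hr exposure.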

Experiment [18] in a line: qHTS assay to identify small molecule agonists of the androgen receptor (AR) signaling pathway in the presence of an antagonist - cell viability counter screen (AID 1259379).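 Also: MDA-kb2 human breast cancer cells carrying an MMTV luciferase reporter; series mostly up to about 92 µM; nearly all actives have a fitted effect of over 25% in size.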 The essentials: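 MDA-kb2 viability measured by CellTiter-Fluor fluorescence in the same wells as the luciferase signal; nilutamide 3.0uM final; 15-point compound titration; 16 hr at 37C.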

“And” between values parts separate entries of the source, which are not always exact repeats. Equal entries are not always repeated. Results filed as inconclusive are left out. Where a structure was tested more than once in an assay, its records may differ in their call. The source made the active and inactive calls. Unless noted, calls follow the shape of the dose curve; as a rule, active = well fitted curve in the direction sought with a large enough effect in the repeat runs; inconclusive = weak or mixed curves; inactive = no such curve, though single readings can be large; an effect the other way counts as inactive or inconclusive.

Thyrotropin receptor (Homo sapiens), sequence (P16473 whole entry, looked up): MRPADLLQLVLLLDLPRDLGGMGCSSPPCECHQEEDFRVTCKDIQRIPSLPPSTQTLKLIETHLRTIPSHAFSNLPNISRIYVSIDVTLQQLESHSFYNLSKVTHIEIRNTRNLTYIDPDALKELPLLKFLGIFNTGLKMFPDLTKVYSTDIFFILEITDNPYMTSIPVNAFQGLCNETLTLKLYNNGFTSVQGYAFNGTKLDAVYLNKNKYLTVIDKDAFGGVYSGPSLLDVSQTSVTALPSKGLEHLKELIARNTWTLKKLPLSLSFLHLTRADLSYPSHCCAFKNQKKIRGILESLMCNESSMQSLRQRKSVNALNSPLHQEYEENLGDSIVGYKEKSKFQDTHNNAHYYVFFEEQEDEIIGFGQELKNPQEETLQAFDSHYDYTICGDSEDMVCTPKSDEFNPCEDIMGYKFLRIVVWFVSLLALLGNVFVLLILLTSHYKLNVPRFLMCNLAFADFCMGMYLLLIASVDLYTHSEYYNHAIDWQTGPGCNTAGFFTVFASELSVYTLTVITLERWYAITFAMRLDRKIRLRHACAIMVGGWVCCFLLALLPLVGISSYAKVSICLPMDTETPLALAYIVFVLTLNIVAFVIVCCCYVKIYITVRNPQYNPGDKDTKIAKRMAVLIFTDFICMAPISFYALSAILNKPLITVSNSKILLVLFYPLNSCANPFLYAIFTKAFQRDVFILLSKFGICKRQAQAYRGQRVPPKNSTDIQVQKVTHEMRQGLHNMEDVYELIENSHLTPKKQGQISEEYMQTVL
Estrogen receptor beta (Homo sapiens), sequence (Q92731 whole entry, looked up): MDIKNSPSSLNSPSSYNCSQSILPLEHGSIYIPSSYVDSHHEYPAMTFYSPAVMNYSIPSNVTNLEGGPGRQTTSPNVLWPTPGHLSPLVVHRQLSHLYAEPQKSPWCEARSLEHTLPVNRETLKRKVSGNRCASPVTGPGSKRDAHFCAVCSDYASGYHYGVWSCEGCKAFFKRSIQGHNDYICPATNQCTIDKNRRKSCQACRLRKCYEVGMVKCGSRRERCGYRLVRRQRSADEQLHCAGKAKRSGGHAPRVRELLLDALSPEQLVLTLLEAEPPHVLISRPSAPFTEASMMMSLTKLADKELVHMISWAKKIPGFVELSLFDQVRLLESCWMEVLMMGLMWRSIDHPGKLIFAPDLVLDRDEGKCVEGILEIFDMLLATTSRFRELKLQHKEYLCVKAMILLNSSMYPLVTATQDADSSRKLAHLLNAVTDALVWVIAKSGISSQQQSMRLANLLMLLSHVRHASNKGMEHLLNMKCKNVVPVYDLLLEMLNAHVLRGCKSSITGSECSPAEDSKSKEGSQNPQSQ
Estrogen receptor (Homo sapiens), sequence (P03372 whole entry, looked up): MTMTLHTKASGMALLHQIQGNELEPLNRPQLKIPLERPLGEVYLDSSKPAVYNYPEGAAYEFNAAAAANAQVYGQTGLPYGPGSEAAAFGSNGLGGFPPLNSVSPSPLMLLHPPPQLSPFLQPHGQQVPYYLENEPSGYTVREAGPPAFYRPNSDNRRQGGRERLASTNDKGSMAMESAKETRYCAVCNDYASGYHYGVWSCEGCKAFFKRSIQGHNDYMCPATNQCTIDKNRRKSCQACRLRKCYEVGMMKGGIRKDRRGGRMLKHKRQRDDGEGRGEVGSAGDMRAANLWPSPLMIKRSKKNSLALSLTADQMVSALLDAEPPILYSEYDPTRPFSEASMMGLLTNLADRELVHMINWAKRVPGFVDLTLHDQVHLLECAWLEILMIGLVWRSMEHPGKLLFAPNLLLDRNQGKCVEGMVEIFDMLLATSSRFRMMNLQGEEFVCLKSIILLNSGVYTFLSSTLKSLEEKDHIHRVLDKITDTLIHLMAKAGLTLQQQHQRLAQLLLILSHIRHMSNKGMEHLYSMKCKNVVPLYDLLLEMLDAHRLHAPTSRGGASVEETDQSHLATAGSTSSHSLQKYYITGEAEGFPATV
Progesterone receptor (Homo sapiens), sequence (P06401 whole entry, looked up): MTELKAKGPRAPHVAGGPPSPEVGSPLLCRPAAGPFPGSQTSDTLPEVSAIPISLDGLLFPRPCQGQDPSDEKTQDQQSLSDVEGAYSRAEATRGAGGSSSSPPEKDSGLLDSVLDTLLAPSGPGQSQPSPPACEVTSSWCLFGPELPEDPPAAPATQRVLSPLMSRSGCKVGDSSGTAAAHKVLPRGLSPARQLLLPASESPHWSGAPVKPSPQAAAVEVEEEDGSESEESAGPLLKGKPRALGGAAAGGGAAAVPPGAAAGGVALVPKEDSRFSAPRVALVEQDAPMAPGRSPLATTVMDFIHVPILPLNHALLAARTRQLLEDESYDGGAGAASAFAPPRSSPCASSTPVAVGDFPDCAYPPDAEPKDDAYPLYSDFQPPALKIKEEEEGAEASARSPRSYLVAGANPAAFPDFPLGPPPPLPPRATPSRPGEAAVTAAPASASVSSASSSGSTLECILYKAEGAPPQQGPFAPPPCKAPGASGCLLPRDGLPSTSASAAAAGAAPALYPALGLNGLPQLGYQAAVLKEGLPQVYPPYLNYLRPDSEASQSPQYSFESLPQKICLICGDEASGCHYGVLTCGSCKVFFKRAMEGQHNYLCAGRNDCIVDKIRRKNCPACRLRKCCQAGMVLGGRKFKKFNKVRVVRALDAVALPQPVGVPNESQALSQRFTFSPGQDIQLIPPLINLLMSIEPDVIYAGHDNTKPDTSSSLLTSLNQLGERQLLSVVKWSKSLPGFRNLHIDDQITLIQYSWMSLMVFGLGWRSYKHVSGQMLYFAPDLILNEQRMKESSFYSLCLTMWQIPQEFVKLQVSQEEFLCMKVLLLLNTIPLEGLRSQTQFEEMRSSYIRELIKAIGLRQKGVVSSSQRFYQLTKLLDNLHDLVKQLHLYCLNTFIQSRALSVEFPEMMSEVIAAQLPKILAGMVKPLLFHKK

Take `C=CS(=O)(=O)O`: the Potency entry in experiment [1], in experiment [2], in experiment [3], in experiment [4], in experiment [5] and in experiment [6] was “inactive” throughout. In addition, the Potency result in [7], in experiment [9], in experiment [10], in experiment [11], in experiment [12] and in experiment [13] was “inactive” throughout. For the same compound, the Potency entry in experiment [14] and in experiment [15] was “inactive” each time. The result in experiment [8] was inactive.
In the case of `CCCOC(=O)c1cc(O)c(O)c(O)c1`, the Potency entry in [1], in experiment [2], in experiment [4], in experiment [5], in experiment [6] and in experiment [10] was “inactive” each time. Further, the Potency entry in experiment [11], in [12], in [13], in [14] and in experiment [15] was “inactive” in each case. Moreover, the Potency in [7] was 12.1 µM (active). For the same compound, the compound was classed as inactive in [8].
On to `CC(C)CCOC(=O)c1ccc(N(C)C)cc1`, for which the Potency result in experiment [1], in experiment [2], in [4], in experiment [16], in experiment [5] and in experiment [6] was “inactive” throughout. The Potency result in experiment [7], in experiment [10], in [11], in experiment [13] and in [15] was “inactive” in each case. In experiment [8], the result was inactive. Further, in experiment [12], the Potency was 2.98 µM (active).
In the case of `CC(=O)C1=C(C)[C@@H]2C[C@@]3(C1)[C@H](C)CC[C@H]3C2(C)C`, the Potency entry in experiment [1], in [3], in experiment [4], in [16], in [5] and in experiment [6] was “inactive” in each case. Also, the Potency entry in experiment [7], in experiment [10], in experiment [11], in [12], in experiment [13] and in experiment [17] was “inactive” each time. In [15], the Potency entry is “inactive”. Also, the compound was classed as inactive in experiment [8].
Turning to `CCCNC(C)C(=O)Nc1ccccc1C` (stereo not drawn), the Potency entry in experiment [1], in experiment [2], in [3], in [4], in experiment [16] and in experiment [5] was “inactive” each time. Besides, the Potency entry in experiment [6], in experiment [7], in [18], in experiment [10], in experiment [11] and in [12] was “inactive” throughout. Also, the Potency result in experiment [13], in experiment [14], in experiment [17] and in experiment [15] was “inactive” each time.
For `CC(C)(C)c1cc(C(C)(C)C)c(O)c(C(C)(C)C)c1`, the Potency entry in experiment [1], in experiment [3], in [4], in experiment [16], in [5] and in experiment [6] was “inactive” throughout. The Potency result in experiment [7], in experiment [9], in experiment [18], in experiment [11], in experiment [12] and in experiment [13] was “inactive” throughout. For the same compound, the Potency entry in experiment [14] and in experiment [15] was “inactive” each time. For the same compound, the compound was called inactive in [8]. The Potency result in [10] is “inactive and 48.6 µM (active)”.
Regarding `O=c1n(CC2CO2)c(=O)n(CC2CO2)c(=O)n1CC1CO1` (stereo not drawn), the Potency entry in experiment [1], in experiment [2], in experiment [4], in experiment [6], in [9] and in experiment [10] was “inactive” throughout. Besides, the Potency result in experiment [11], in experiment [12], in [13], in [14], in experiment [17] and in experiment [15] was “inactive” each time. The Potency was 61.1 µM (active) in [16]; 30.5 µM (active) and 48.6 µM (active) in [5]; 963 nM (active) and 3.06 µM (active) in experiment [7]. For the same compound, the compound was classed as inactive in experiment [8].
